CYP2C9 activ: activators of human CYP2C9. 96,000 compounds, 1.4% hits. P11712. recombinant CYP2C9, luciferin-H conversion, luminescence; hits give high values; factor 1 = untreated enzyme, 0 = blocked. activation factor at 5 µM. AID 1024;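 active = activation factor of 2 or more for CYP2C9 at a 5 µM dose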;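 note: 0 = sulfaphenazole-blocked wells and 1 = vehicle-only wells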
Target sequence (P11712 whole entry, looked up): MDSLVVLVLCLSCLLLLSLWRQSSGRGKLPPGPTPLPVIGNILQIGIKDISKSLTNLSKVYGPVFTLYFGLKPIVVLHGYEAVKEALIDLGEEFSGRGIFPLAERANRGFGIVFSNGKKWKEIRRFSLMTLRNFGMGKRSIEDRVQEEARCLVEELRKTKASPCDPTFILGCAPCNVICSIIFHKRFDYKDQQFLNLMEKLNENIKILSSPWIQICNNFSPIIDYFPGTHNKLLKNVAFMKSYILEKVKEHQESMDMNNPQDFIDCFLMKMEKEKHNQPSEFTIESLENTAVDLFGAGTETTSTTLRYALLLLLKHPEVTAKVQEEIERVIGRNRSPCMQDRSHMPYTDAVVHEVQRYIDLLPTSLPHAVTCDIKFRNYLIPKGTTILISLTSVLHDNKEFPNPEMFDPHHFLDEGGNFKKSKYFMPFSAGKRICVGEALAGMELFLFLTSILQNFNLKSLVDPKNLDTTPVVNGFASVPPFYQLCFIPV
CYP2C9 inhib: blocks human cytochrome P450 2C9. CYP2C9 Supersomes, luciferin-H conversion, luminescence. 96,000 compounds, 20% hits. inhibition, % at 5 µM;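 active = blocking of liver enzyme CYP2C9 beyond about 50% at 5 µM, limit read from the data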
PostGolgi yeast: growth inhibition of a yeast mutant, post-Golgi transport screen; post-Golgi transport phenotypic cell assay; AID 739; 98,000 compounds, 0.9% hits; inhibition, % at 10 µM;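 note: yeast cells grown in 1536-well plates; yeast grown about 18 h at 30C before absorbance read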
CYP2C19 inh: inhibitors of human CYP2C19. P33261. CYP2C19 Supersomes, luciferin-H EGE luminescence, 30 min. inhibition, % at 5 µM. 96,000 compounds, 21% hits. AID 778;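 active = CYP2C19 inhibition above a set limit at 5 µM in the primary screen, cut at about 50% in these data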;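 note: plate controls were negative control wells for no effect and 2.5 mM tranylcypromine positive control for full effect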
CYP2C19 act: activators of human cytochrome P450 2C19; 96,000 tested, under 10 active; recombinant CYP2C19, luciferin-H EGE luminescence; hits give high values; 0 = fully inhibited enzyme, 1 = untreated enzyme; activation factor at 5 µM; AID 1025; P33261;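 active = activation factor of at least 2 at 5 µM in the primary screen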;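 note: 0 = wells with 2.5 mM tranylcypromine and 1 = vehicle-only wells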
PostGolgi ctrl: inhibits growth of the yeast control strain | 98,000 compounds, 5% hits | AID 738 | efflux-deficient yeast background strain, growth absorbance A615, 16 h | inhibition, % at 10 µM
* hit, by the source's call; x = not tested or not shown. Hits are enriched below; roughly 32% of the tested compounds scored in any of these assays. Cut-off read from the data, not from the text of the source, unless noted: active = inhibition above about 30%; inactive = the rest.

SMILES	CYP2C9 activ	CYP2C9 inhib	PostGolgi yeast	CYP2C19 inh	CYP2C19 act	PostGolgi ctrl
Cc1sc2ncnc(NCC3(N4CCOCC4)CCCCC3)c2c1C	0.4	60*	32*	30	0.7	33*
CCn1cc(/C=C(/C#N)S(=O)(=O)c2ccccc2)cn1	3*	-204	-7	31	0.7	2
O=C(Oc1ccccc1)c1ccc(COC(=O)c2cnccn2)cc1	0.4	56*	-9	45	0.6	4
Cn1nc(-c2ccccc2)c(-c2nc(-c3ccccc3Cl)no2)c1Cl	0.6	42	3	19	0.8	12
O=S(=O)(c1ccccc1)n1ccc(-c2cnc(-c3ccccc3)s2)n1	0.2	78*	-5	12	0.9	6
COc1cc(C(c2sc3nc(C)nn3c2O)N2CCN(c3ccccc3)CC2)cc(OC)c1OC (configuration not stated)	x	x	6	x	x	0
O=C(CCC1COc2ccccc2O1)Nc1ncccc1O (configuration not stated)	0.9	14	-5	64*	0.4	10
Cc1ccc(-n2c(CCc3ccccc3)nnc2SCC(=O)NCc2ccccc2)cc1C	0.5	48	10	67*	0.3	3
CCOCCn1c(CN(Cc2ccccc2)Cc2ccccc2)nc2c1c(=O)[nH]c(=O)n2C	0.6	44	0	7	0.9	15
COc1ccc(CCN2C(=NC(=O)CCC(=O)O)SC3CS(=O)(=O)CC32)cc1 (configuration not stated)	0.9	8	-6	1	1	-1
O=C(CCCSc1ccccc1)Nc1nc(-c2ccccn2)cs1	0.6	38	8	12	0.9	8
CCCOc1ccc(C(=O)N2CCN(c3ccc(N)cc3Cl)CC2)cc1	0.2	80*	-6	84*	0.2	13
C=CCOc1nc2c(c(=O)n(Cc3ccc(Cl)cc3)c(=O)n2C)n1C	0.8	15	-10	34	0.7	3
COc1ccc(Cl)cc1NC(=O)C(C)N1CCN(C/C=C/c2ccccc2)CC1 (configuration not stated)	0.1	91*	65*	97*	0	19
CC1C/C(=N/NC(=O)c2cccc(F)c2)c2ccc(O)cc2C1 (configuration not stated)	1.6	-60	-2	51*	0.5	5
Cc1ccc(-c2nnn(CC(=O)Nc3cccc4c3CCCC4)n2)o1	0.9	13	6	52*	0.5	20
C=CCOC(=O)C1C(=O)CC(C)(O)C(C(=O)OCC=C)C1c1ccc(OC)cc1 (configuration not stated)	0.8	20	-9	52*	0.5	4
CCOC(=O)c1ccc(S(=O)(=O)N2CCC(C(=O)OCC)CC2)cc1	0.8	19	0	19	0.8	1
O=C(Nc1sc2c(c1C(=O)NCc1cccnc1)CCCC2)c1ccco1	0.1	95*	0	78*	0.2	15
COc1ccc(C2C(C(C)=O)=C(O)C(=O)N2c2ccc(Br)cn2)cc1 (configuration not stated)	0.9	8	-8	2	1	6
CCCNc1nc(N2CCOCC2)nc(N2CCOCC2)n1	0.9	14	0	2	1	-3
Cc1cc(=O)[nH]c2c1c(C)nn2-c1ccccc1	0.9	6	x	3	1	x
O=C(Nc1ccc(Cl)cc1C(=O)N1CCOCC1)c1ccco1	1	2	2	-9	1.1	11
O=C(NCCCN1CCOCC1)c1cc(-c2cccs2)on1	1	-2	-4	-2	1	-3
Cc1ccc(S(=O)(=O)NC(=O)NCCCCNC(=O)NS(=O)(=O)c2ccc(C)cc2)cc1	0.9	12	9	-8	1.1	13
SMILES	CYP2C9 activ	CYP2C9 inhib	PostGolgi yeast	CYP2C19 inh	CYP2C19 act	PostGolgi ctrl
O=C(c1ccccc1)c1cnc(-c2ccc(Cl)cc2)s1	0.6	37	-1	34	0.7	7
CCc1c(C)[nH]c2c(C)cccc2c1=O	1	3	-1	0	1	1
Cc1ccc(NC(=O)c2ccc(-c3nn(C)c(=O)c4ccccc34)cc2)c(C)c1	0.8	24	-4	23	0.8	41*
CCn1c(SCC(=O)c2ccc(C)cc2)nnc1-c1ccoc1C	0.7	35	-1	98*	0	-4
O=C(OCC(=O)c1ccccc1Br)c1ccccn1	1	-5	6	0	1	6
CC1CCN(S(=O)(=O)c2ccc3c(c2)C(=NO)c2cc(S(=O)(=O)N4CCC(C)CC4)ccc2-3)CC1	0.9	8	-3	1	1	-8
CCOC(=O)c1oc2ccccc2c1CSc1nnnn1-c1ccccc1	0.6	37	7	20	0.8	12
O=C(CN1CCN(c2ccccn2)CC1)N(c1ccccc1)c1ccc2ccccc2c1	0.5	51*	-9	56*	0.4	66*
CC(C)OC(=O)c1c(NC(=O)c2ccco2)sc2c1CCCCC2	0.7	33	26	15	0.9	25
COc1cc(C)c(N)cc1C(C)C	0.4	57*	-1	88*	0.1	-5
COc1cc(OC)cc(C(=O)N2CCN(c3ccccc3F)CC2)c1	0.7	28	7	53*	0.5	11
CCCNc1nc(Nc2ccc(C)cc2)nc(N2CCCC2)n1	0.8	22	-5	-4	1	36*
CCc1nc2ccccc2n1CCC(C)C	0.8	22	7	42	0.6	3
COc1ccc(C2C(C#N)=C(N)OC3=C2C(=O)CC(C)(C)C3)c(OC)c1OC (configuration not stated)	0.3	71*	-15	40	0.6	7
Cc1cc2c(c(=O)o1)C(C(C)C)C(C#N)=C(N)O2 (configuration not stated)	1	0	1	57*	0.4	9
CN1c2ccsc2C(O)=C(C(=S)Nc2ccccc2)S1(=O)=O	0.2	78*	-2	12	0.9	3
CCN(CC)C(=O)c1sc(NC(=O)Cc2ccc(OC)cc2)c(C#N)c1C	0.2	78*	1	78*	0.2	10
O=C(CSc1n[nH]c(-c2ccccc2)n1)c1ccccc1	0.8	25	-7	47	0.5	8
CCOC(=O)C(NC=O)(NC(C)(C)C)C(=O)OCC	1	-3	-2	-1	1	12
C#CCn1c(S(=O)(=O)Cc2ccc(C)cc2)nc(-c2ccccc2)c1-c1ccccc1	0.3	67*	2	61*	0.4	8
CCn1cc(Br)c(C(=O)Nc2ccc(Cl)cc2Cl)n1	0.5	46	-12	74*	0.3	21

High-throughput results deposited in PubChem BioAssay by several laboratories.
